Test results: PMC4336329 (PLoS ONE, 2015)
In all, about 310,000 compounds went through this assay and about 14,000 (4.5%) showed an effect of 50% or more. The effect is printed as a negative number. The full list was thinned out, with strong results kept by preference.

The molecules below were run against human ether-à-go-go-related gene (hERG) potassium channel (human, UniProt Q12809) (assay: primary screen, population patch clamp on CHO cells stably expressing hERG; higher = less effect of the substance).
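Further: peak tail current of the secondary pulse compared with the same well before compound.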

Sequence of human ether-à-go-go-related gene (hERG) potassium channel (Q12809 whole entry, looked up): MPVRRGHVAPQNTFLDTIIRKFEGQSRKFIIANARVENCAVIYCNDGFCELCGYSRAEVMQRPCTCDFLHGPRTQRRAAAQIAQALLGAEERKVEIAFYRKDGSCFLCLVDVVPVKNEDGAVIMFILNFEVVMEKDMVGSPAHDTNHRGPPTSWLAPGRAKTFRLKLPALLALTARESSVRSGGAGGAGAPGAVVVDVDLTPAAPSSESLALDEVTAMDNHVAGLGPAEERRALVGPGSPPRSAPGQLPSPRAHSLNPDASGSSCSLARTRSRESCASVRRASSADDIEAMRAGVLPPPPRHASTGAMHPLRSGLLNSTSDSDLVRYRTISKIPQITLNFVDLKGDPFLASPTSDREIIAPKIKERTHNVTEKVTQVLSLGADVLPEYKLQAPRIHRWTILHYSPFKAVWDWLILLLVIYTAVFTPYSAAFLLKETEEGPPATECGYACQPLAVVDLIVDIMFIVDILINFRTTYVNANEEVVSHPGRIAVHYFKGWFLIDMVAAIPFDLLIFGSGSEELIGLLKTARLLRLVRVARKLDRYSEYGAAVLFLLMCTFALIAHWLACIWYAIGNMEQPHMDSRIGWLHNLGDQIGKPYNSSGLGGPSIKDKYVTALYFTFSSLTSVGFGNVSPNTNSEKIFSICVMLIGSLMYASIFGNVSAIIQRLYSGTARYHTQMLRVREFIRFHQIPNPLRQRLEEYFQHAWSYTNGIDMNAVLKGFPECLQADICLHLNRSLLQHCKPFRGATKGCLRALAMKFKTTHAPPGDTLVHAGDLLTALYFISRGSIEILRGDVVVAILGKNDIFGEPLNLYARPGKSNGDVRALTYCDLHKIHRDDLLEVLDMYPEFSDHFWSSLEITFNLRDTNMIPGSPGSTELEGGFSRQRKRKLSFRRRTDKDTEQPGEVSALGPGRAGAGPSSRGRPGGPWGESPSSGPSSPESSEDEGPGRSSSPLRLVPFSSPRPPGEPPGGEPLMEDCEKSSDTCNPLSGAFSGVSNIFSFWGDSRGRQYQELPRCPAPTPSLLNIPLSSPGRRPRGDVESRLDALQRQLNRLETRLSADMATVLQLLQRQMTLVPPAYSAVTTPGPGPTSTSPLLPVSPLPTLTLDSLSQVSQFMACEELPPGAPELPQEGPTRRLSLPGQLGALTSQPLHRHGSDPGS

Row | SMILES | hERG current change (%, negative = inhibition) at 10uM
1 | CCOC(=O)C1CCN(CCC(=O)Nc2cc(C)ccc2C)CC1 | -10.7%
2 | Cc1ccccc1N1CCN(C2CCCN(C(=O)c3cc(CC(C)C)nn3C)C2)CC1 (centres unmarked) | -31.7%
3 | CCCC(O)(CCC)C(=O)NNc1ccccc1 | 12.4%
4 | CC(C)Oc1ccc(-c2nc(NCC3CCCO3)c3ccccc3n2)cc1 (centres unmarked) | -27.4%
5 | Cc1ccc(NC(=O)CN2CCCCCC2)cc1[N+](=O)[O-] | 23.1%
6 | O=C(Nc1ccccc1)c1ccc[n+](Cc2ccc([N+](=O)[O-])cc2)c1.[Br-] | -4.25%
7 | O=C(Cn1cc2c(n1)CCCC2)Nc1ccccc1Br | 1.06%
8 | Cc1ccccc1CCNC(=O)C1CCCN(c2cnccn2)C1 (centres unmarked) | -0.76%
9 | CC(CCc1ccccc1)N(C)CC(O)c1cccc([N+](=O)[O-])c1.Cl (centres unmarked) | -68.6%
10 | Cc1ccc(S(=O)(=O)c2c(N)n(CCCN(C)C)c3nc4ccccc4nc23)cc1 | -59%
11 | O=C(NCc1ccc(F)cc1)c1ccccc1OCc1ccccc1 | -8.06%
12 | Cc1cc(C)c2nc(N(CCN(C)C)C(=O)c3ccc4ccccc4c3)sc2c1.Cl | 11.6%
13 | CCCCn1c(SC(C)C(=O)c2ccc(OC)cc2)nc2cc(S(N)(=O)=O)ccc21 (centres unmarked) | -18.1%
14 | Nc1nc(N2CCN(Cc3ccccc3)CC2)n[nH]1 | 24.7%
15 | COCCNC(=O)CN(c1ccc(C)cc1)S(=O)(=O)c1ccccc1 | 9.01%
16 | Cc1cccc(-c2nnn(Cc3nnc(NC(=O)c4ccccc4)s3)n2)c1 | 4.02%
17 | Cc1cccc(C)c1NC(=O)CN(c1ccccn1)S(=O)(=O)c1ccc(F)cc1 | 19.1%
18 | Cc1ccc(Cl)cc1NC(=O)CC1NCCNC1=O (centres unmarked) | 13.6%
19 | CCOC(=O)C1CCN(C(=O)c2sc3ncnc(N4CCC(C)CC4)c3c2C)CC1 | -73.2%
20 | Cc1nccnc1Sc1ccccc1 | 22.4%
21 | CN(C)S(=O)(=O)c1ccc(NC(=O)C2CC(=O)N(Cc3ccccc3Cl)C2)cc1 (centres unmarked) | -0.379%

Row | SMILES | hERG current change (%, negative = inhibition) at 10uM
22 | O=S(=O)(Nc1ccc2nc(-c3ccco3)[nH]c2c1)c1ccccc1 | -58.4%
23 | C1CCC(C(CC2CCCCN2)C2CCCCC2)CC1.O=C(O)/C=C\C(=O)O (centres unmarked) | -22.6%
24 | COc1ccc(CCN2CCCC(CN(C)Cc3cc(Cl)c(O)c(OC)c3)C2)cc1 (centres unmarked) | -65.7%
25 | CCc1ccc(NC(=O)Cn2nc(C)n3cccc3c2=O)cc1 | 15%
26 | CCC(C)(C)NC(=O)CN(Cc1ccc(OC)cc1)C(=O)CCC(=O)Nc1nccs1 | -4.32%
27 | O=C(CSc1nc2c(c(=O)n1-c1ccc(F)cc1)SCC2)Nc1ccc2c(c1)OCO2 | -2.35%
28 | Cc1cc(NC(=O)c2ccc(S(=O)(=O)N(C)CC3CCCO3)cc2)no1 (centres unmarked) | 2.09%
29 | O=C(N1CCCC1)N1CCN(S(=O)(=O)c2ccccc2)CC1 | 7.18%
30 | Cc1cc(C(=O)NCCCOC(C)C)c2ccccc2n1 | -7.22%
31 | O=C1CC2(CCN(C(=O)c3cccc([N+](=O)[O-])c3)CC2)Oc2ccccc21 | -75.7%
32 | O=C(OCC(=O)N1CCOCC1)c1cccc(S(=O)(=O)N2CCCc3ccccc32)c1 | -24.9%
33 | CCCCNc1nc(CC)c2c(c1C#N)CCCC2 | 8.24%
34 | COc1c(O)cccc1[C@@H](O)C1CCN(CCc2ccc(F)cc2)CC1 | -55.8%
35 | CN(C)S(=O)(=O)c1ccc(N2CCCC2)c(C(=O)NNC(=O)c2ccc(F)cc2)c1 | 15.5%
36 | O=C(CCN1CCN(Cc2ccccc2)CC1)Nc1ccccc1Cl | -46.2%
37 | COc1ccc(CCN2CC(C(=O)NCCc3ccc(C(F)(F)F)cc3)CCC2=O)cc1 (centres unmarked) | -46.8%
38 | O=C(O)c1ccc(Cn2cc(Cl)cn2)cc1 | 18.7%
39 | CCn1cc(Cl)c(C(=O)Nc2nc3ccccc3n2CCN2CCCCC2)n1 | -65.5%
40 | COc1ccc(-c2cn(Cc3ccc(C(N)=O)cc3)c(-c3ccc(Cl)nc3)n2)cc1 | -71.4%
41 | C=CCn1c(Oc2ccccc2F)nc2c1c(=O)n(C)c(=O)n2C | 2.59%
42 | CC(C)C(c1nnnn1Cc1ccc2c(c1)OCO2)N1CCN(c2ccccc2)CC1 (centres unmarked) | 23.1%

Row | SMILES | hERG current change (%, negative = inhibition) at 10uM
43 | COC(=O)c1ccc(NC(=O)CCN2CCN(c3ccccc3)CC2)cc1 | -28.9%
44 | Cc1nnc(SCC(=O)Nc2ccc3c(c2)OCCO3)n1N | 12.4%
45 | CC(Oc1ccc(C#N)cc1)C(=O)NC1CCCC1 (centres unmarked) | -12.9%
46 | CCOc1ccc(CN(C)CC(=O)NNC(=O)c2ccc(Cl)cc2)cc1OC | -60.3%
47 | Cl.c1ccc(CN2CCN(c3nc(N4CCOCC4)c4ccccc4n3)CC2)cc1 | -70.3%
48 | CC1CCC(C(=O)c2c(O)c3ccccc3oc2=O)CC1 (centres unmarked) | 15.9%
49 | CC1CCN(CCc2nc3cc(NC(=O)COc4ccc(Cl)cc4)ccc3n2C)CC1 | -74.7%
50 | Cc1ccc(Cn2c(SCC(=O)NCC3CCCO3)nc3c2c(=O)n(C)c(=O)n3C)cc1 (centres unmarked) | -28.4%
51 | CN(C)C1(CNC(=O)CC(NC(=O)c2ccccc2Cl)c2ccccc2)CCCCC1 (centres unmarked) | -31.3%
52 | CC1CC(C)CN(S(=O)(=O)c2ccc3oc(=O)ccc3c2)C1 (centres unmarked) | -59.5%
53 | CC(C)N1CCC(N2CCN(Cc3ccc4nsnc4c3)CC2CCO)CC1 (centres unmarked) | -8.62%
54 | CC(=O)C1=C(O)C(=O)N(c2ccc(Br)cn2)C1c1ccccc1[N+](=O)[O-] (centres unmarked) | 20.2%
55 | Br.CCCCn1c(=N)n(CC(=O)c2ccc([N+](=O)[O-])cc2)c2ccccc21 | -71.7%
56 | CCOC(=O)C1(Cc2ccccc2)CCCN(Cc2ccc(OCCO)cc2)C1 (centres unmarked) | -1.04%
57 | O=C(CNC(=S)N(CCCN1CCOCC1)Cc1cccs1)N1CCCCCC1 | -41.4%
58 | CCC(C)NCCOCCOc1ccc(Br)cc1.O=C(O)C(=O)O (centres unmarked) | -18.1%
59 | O=C(Cn1nnc(-c2ccncc2)n1)N1CCc2ccccc21 | 15.2%
60 | CCOC(=O)c1c(CNc2ccncc2)n(C)c2cc(Br)c(O)cc12.Cl | 18.8%
61 | O=C(Nc1ncc2c(n1)CC(c1cccc(Cl)c1)CC2=O)c1ccco1 (centres unmarked) | -39%
62 | Cc1ccc(C(=O)OCC(=O)c2ccc(S(=O)(=O)N3CCCCC3)cc2)o1 | -20.3%
63 | N#Cc1ccc(CSc2nnc(-c3ccccn3)n2-c2ccccc2)cc1 | -42.1%

Row | SMILES | hERG current change (%, negative = inhibition) at 10uM
64 | O=C(OCc1ccc([N+](=O)[O-])cc1)c1ccccn1 | -28.2%
65 | O=C(CN(Cc1ccco1)C(=O)c1ccc(N2CCCC2=O)cc1)Nc1ccccc1C(F)(F)F | -46.3%
66 | Cc1nc(SCc2nc3ccccc3[nH]2)c2oc3ccccc3c2n1 | 1.04%
67 | CCCCNc1ccc(C(=O)OCCN(C)C)cc1.Cl | -11.6%
68 | CN(c1ccc(C(=O)NC2CCCC2)cc1)S(=O)(=O)c1ccc(Cl)cc1 | 16.2%
69 | CC(=O)Nc1ccc(C(=O)CS(=O)(=O)c2ccc(C)cc2)cc1 | -11.5%
70 | O=C(N/C(=C/c1ccc([N+](=O)[O-])cc1)C(=O)N1CCOCC1)c1ccco1 | -70.1%
71 | COc1ccc(C(=O)N2CCN(c3ccc(C)cc3)CC2)cc1OC | -21.8%
72 | O=C(Nc1c2c(nn1-c1ccccc1)CS(=O)(=O)C2)C1CCCC1 | -0.437%
73 | O=C(c1ccc(Cl)c([N+](=O)[O-])c1)N1CCN(C(=O)c2ccco2)CC1 | -41.6%
74 | CCN(CC)C(=N)/C(C#N)=N/Nc1ccc(C)cc1 | -56.6%
75 | O=C(NCc1ccccc1)N1CCC(n2cnc3cc(F)ccc32)CC1 | -64.3%
76 | Cc1ccc(NC(=O)CCNC(=O)c2ccccc2Cl)cc1S(=O)(=O)N1CCOCC1 | -8.82%
77 | CCOc1ccc(S(=O)(=O)NC2CC2)cc1 | 4.15%
78 | CCOc1ccc(CN2CCCC(CO)(Cc3ccccc3F)C2)cc1 (centres unmarked) | -64.8%
79 | COc1ccccc1N1CCN(C2CC(=O)N(c3ccccc3)C2=O)CC1 (centres unmarked) | 24.1%
80 | COc1cc(/C=N/Nc2ccccn2)ccc1OCC(C)C | 27.5%
81 | CCOC(=O)c1c(C)[nH]c(C)c1S(=O)(=O)N(C)CC(=O)NCc1cccc(C)c1 | -13.3%
82 | CN(C)CCCN(C(=O)COc1ccccc1)c1nc2c(Cl)cccc2s1.Cl | -66.9%
83 | Cc1ccccc1OCC(=O)NCC(C)(C)N1CCOCC1 | 7.19%
